# In the library only some 8.9% were active in any assay of this set; here they are far more common.
# DRD3 agonist = qHTS of D3 Dopamine Receptor Agonist: qHTS. max activation, %. D(3) dopamine receptor (Homo sapiens), P35462. 410,000 compounds, 0.58% hits. D3R DiscoveRx beta-arrestin cells, luminescence, 90 min; in the data active = max activation above about 30%; also: 0% is about no effect
# Target sequence (P35462 whole entry, looked up): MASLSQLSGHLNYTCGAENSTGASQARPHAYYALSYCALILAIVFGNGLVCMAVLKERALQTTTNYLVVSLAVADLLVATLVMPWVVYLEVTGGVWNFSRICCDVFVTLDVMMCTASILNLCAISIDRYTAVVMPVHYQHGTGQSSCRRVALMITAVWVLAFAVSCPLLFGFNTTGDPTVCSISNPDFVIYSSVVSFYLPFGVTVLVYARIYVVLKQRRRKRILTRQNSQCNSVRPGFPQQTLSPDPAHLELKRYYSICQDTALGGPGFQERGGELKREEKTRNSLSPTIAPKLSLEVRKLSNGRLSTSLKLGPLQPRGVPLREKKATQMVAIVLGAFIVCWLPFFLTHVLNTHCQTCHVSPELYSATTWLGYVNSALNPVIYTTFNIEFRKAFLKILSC
#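 Agonist mode: compounds and dopamine controls were applied to plated cells for 90 min at 37 degrees C after an overnight attachment at 1500 cells/well. Luminescent read-out followed 30 - 60 minutes at room temperature with DiscoveRx detection reagent.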
# SW480 rereplic = A quantitative high throughput screen for small molecules that induce DNA re-replication in SW480 colon adenocarcinoma cells; Potency, µM (titrated, usually from 46.1 µM), for the others: at the highest dose re-replication activation, usual class: activators; 340,000 compounds, 1.8% hits; SW480 DNA re-replication, Hoechst DNA content imaging, 48 h; also: potency is read from the fitted curve at half-maximal effect; % of control where 0% means no effect; nearly all actives have a fitted effect of over 55% in size
#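 Hoechst fluorescence of nuclei (405 nm excitation, 500-530 nm emission) measured by plate-scanning imager after 48 hr compound exposure at 37 C; re-replication scored as increased number of nuclei with elevated intensity.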
# MCF10A rerep = A quantitative high throughput screen for small molecules that induce DNA re-replication in MCF 10a normal breast cells. Potency, µM (series often up to 46.1 µM), for the others: at the top dose activity, positive = re-replication, usual class: activators. 350,000 compounds, 2.9% hits. AID 624296, 2012. MCF 10A DNA re-replication, Hoechst nuclear intensity, 48 h; also: potency is read from the fitted curve at half-maximal effect; % of control where 0% means no effect; nearly all actives have a fitted effect of over 50% in size
# KB-V1 MDR tox = qHTS assay for MDR1-selective chemotherapeutics: Primary screen using the drug-selected MDR subline cells KB-V1; KB-V1 MDR cells viability, CellTiter-Glo, 72 h; Potency, µM (series often up to 46.1 µM), most hits filed as cytotoxic; 400,000 compounds, 3.4% hits; also: potency is read from the fitted curve at half-maximal effect; % is scaled to controls: 0 for no effect and ±100 for the full control effect; nearly all actives have a fitted effect of over 60% in size
#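 Cytotoxicity toward P-gp-expressing KB-V1 cells was determined as loss of CellTiter-Glo luminescence after 72 h at 37 degrees C. Compounds were tested in quantitative HTS format across a concentration range, with curves fitted to normalized data.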
# KB-3-1 cytotox = qHTS assay for MDR1-selective chemotherapeutics: Primary screen using the parental adenocarcinoma cell KB-3-1; KB-3-1 viability, CellTiter-Glo ATP luminescence, 72 h; Potency, µM (series often up to 46.1 µM), usual class: cytotoxic; 400,000 compounds, 1.4% hits; AID 1347075, 2019; also: potency is read from the fitted curve at half-maximal effect; % is scaled to controls: 0 for no effect and ±100 for the full control effect; nearly all actives have a fitted effect of over 60% in size
#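 Cells are dispensed, compounds pinned in, plates held at 37 °C for 72 h, then CellTiter-Glo is added and luminescence read after 10 minutes. Cell line: parental KB-3-1 in phenol-red-free DMEM, 10% FBS.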
# DRD3 antagonist = qHTS of D3 Dopamine Receptor Antagonist: qHTS | D3R cells, DiscoveRx beta-arrestin luminescence, antagonist mode; active compounds read low | max response, negative = inhibition, % | 360,000 compounds, 2.5% hits | AID 652054, 2013; in the data active = max response below about -50%; inconclusive = no clear call, values can overlap the other calls; also: % is scaled to controls: 0 for no effect and ±100 for the full control effect
#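 Cells expressing the human receptor were seeded at 1500 cells/well, incubated overnight at 37 degrees C in 5% CO2, then exposed to library compounds with dopamine controls for 90 minutes at 37 degrees C before luminescent detection.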
# * hit, by the source's call; i = inactive; ? = inconclusive; . = no result shown. Unless noted, calls follow the shape of the dose curve; as a rule, active = well fitted curve in the direction sought with a large enough effect; inconclusive = small, poorly fitted or top-dose-only effect, or another doubt; inactive = no such curve, though single readings can be large; an effect the other way counts as inactive or inconclusive.
SMILES,DRD3 agonist,SW480 rereplic,MCF10A rerep,KB-V1 MDR tox,KB-3-1 cytotox,DRD3 antagonist
COc1ccc(OCCSc2nc(C)nc3ccccc23)cc1,55*,18%,?,?,i,63
CN(C)c1ccc(/C=C(\C#N)c2ccccc2)cc1,0,3.7µM*,3.7µM*,?,?,7
Cc1ccsc1C(=O)OCC(=O)Nc1sccc1C(N)=O,1,-1%,14%,18µM*,i,44
COc1ccc(CCNC(=O)c2cnc3sc(N4CCOCC4)nn3c2=O)cc1,6,.,.,i,i,.
CCOc1ccccc1NC(=O)c1nc2nc(C)cc(C(F)F)n2n1,13,.,.,.,.,.
Nc1n[nH]c2c1C1(CCCCC1)Cc1ccccc1-2,1,5%,6%,?,i,2
COC(=O)c1scc(-c2ccc(C)cc2)c1S(=O)(=O)N1CCN(c2ccc(C(C)=O)cc2)CC1,-17,.,.,i,i,.
Cc1ccc(N(C)C(=O)Cn2cnc3onc(-c4ccc(F)cc4)c3c2=O)cc1C,-4,.,.,i,i,.
O=C(NCc1ccccc1Cl)c1cnc2sc(N3CCCCC3)nn2c1=O,5,.,.,i,i,.
COc1cc(-c2coc3c(C(=O)NC4CCCCC4)cccc23)ccc1O,6,.,.,i,i,10
CCCCN(CC)CCCNC(=O)c1ccc(CS(=O)(=O)c2ccccc2C)o1,-9,-3%,2%,i,i,12
COc1ccc(-c2ccc(OC)c([C@H]3[C@@H]4C=CCC[C@@]4(C)C(=O)N3Cc3ccccc3)c2)cc1OC,-2,?,?,?,?,-2
COc1ccc(CN(C)S(=O)(=O)c2c(C)noc2C)cc1OC,5,-2%,3%,18µM*,i,?
CCOc1ccc(N(CC(=O)NCc2ccc(F)cc2)C(=O)c2ccco2)cc1,-24,-2%,8%,16µM*,i,-13
CC(CCc1ccccc1)NC(=O)C(=O)c1c[nH]c2ccccc12 (configuration not stated),-1,24%,10µM*,i,i,?
O=C(CSc1ccc2nnc(-c3cccc(F)c3)n2n1)NCc1ccco1,3,-4%,12%,16µM*,i,9
O=C(NCc1nc2ccccc2[nH]1)C1=C[C@H](C2CCCCC2)C[C@H](OCc2ccc(CO)cc2)O1,41*,?,?,?,?,60
O=C(Nc1c[nH]c(=O)[nH]c1=O)c1ccccc1Cl,1,-2%,?,16µM*,?,21
CN(C)c1ccc(/C=C/c2cc(Cl)nc3ccccc23)cc1,.,.,.,13µM*,?,.
CCOc1ccccc1NC(=O)N1CCN(S(=O)(=O)c2ccc3c(ccn3C)c2)CC1,4,.,.,i,i,.
O=C(NCCc1ccccc1)c1ncn[nH]1,35*,-2%,3%,?,i,-21
COc1ccc(CCNC(=O)[C@H](C)N2C(=O)N3CCc4c([nH]c5ccccc45)[C@@]3(C)C2=O)cc1OC,-25,-1%,8%,?,?,-4
Cn1c(=O)c(C(=O)NC2CCCCCC2)c(O)c2ccccc21,-8,9%,3%,i,i,-20
COc1cc(NC(=O)Cn2c(=O)n(Cc3ccco3)c(=O)c3sc4ccccc4c32)cc(OC)c1,-6,.,.,?,i,.
COc1ccc(C(=O)C2CCN(C(=O)c3ccc(C)cc3)CC2)cc1,-1,10%,12%,?,i,15
SMILES,DRD3 agonist,SW480 rereplic,MCF10A rerep,KB-V1 MDR tox,KB-3-1 cytotox,DRD3 antagonist
O=C(O)c1cc(-c2ccco2)nc2ccccc12,17,2%,-20%,?,i,5
CC(C)CC(NC(=O)OCc1ccccc1)C(=O)NC(Cc1c[nH]c2ccccc12)C(=O)O (configuration not stated),8,.,.,i,i,0
CCOCCCNC(=O)C(c1ccc(Cl)cc1)N1CCC2(CC1)OCCO2 (configuration not stated),-11,3%,15%,?,i,-55*
CCc1c(C)c2cc(Cl)c(O)c(CN3CCCC3)c2oc1=O,-10,21µM*,?,i,i,7
COc1ccc(C(=O)NC(C(=O)N2CCN(c3ccccc3O)CC2)C(C)C)cc1 (configuration not stated),18,-5%,6%,?,i,3
c1ccc(CN=C2NN=C(c3cc4ccccc4o3)CS2)cc1,5,?,?,i,i,-27
Cc1ccc(S(=O)(=O)N2CCN(C(=O)C3CCCCC3)CC2)cc1,5,?,2.9µM*,i,i,4
CC(=O)N/C(=C\c1ccccc1)C(=O)OCc1ccccc1,8,-2%,-1%,i,i,4
O=C(Nc1ccc(Nc2ccccc2)cc1)c1ccco1,1,6%,?,i,i,-13
O=c1c2ccccc2[nH]c(=S)n1CCN1CCCCC1,-13,-19%,-2%,i,i,-14
COc1cccc2c(SCC(=O)N/N=C/c3ccc(O)c(O)c3)cc(C)nc12,31*,?,8%,i,i,5
O=C(C1CCCN(Cc2ccccc2F)C1)N1CCCCC1 (configuration not stated),-29,-3%,10%,i,?,-22
O=C1N/C(=N\N=C\c2cccs2)SC1Cc1cccc(Cl)c1 (configuration not stated),0,?,2.9µM*,?,?,-9
